Several values for one entry are separate records, joined by “and”; a condition that tells them apart may be missing. Equal entries are not always repeated. About 83,000 compounds went through this panel and 20% of them were active in at least one assay; those are over-represented in the sample as a whole.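 Cells were grown in 96-well plates and exposed to the test compound at a single concentration for 48 hours; results are reported as percent growth, with values below 10 considered active.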 A number with no mark means an inactive call. Activity calls are given as the source filed them.

The record followed here is PubChem BioAssay (NCI).

The assay deals with MDA-MB-468 breast. As to the kind of experiment: NCI-60 one-dose screen, 48 h (100 = growth as untreated, 0 = no growth, -100 = all killed). Conditions: 10 µM unless noted.
On to `COc1cc(C2=NN(C(C)=O)C(c3ccc(OC(C)=O)cc3OC(C)=O)O2)c(OC(C)=O)c2ccccc12` (stereo not given), for which the growth is -9.39% (active).

As to `COc1ccc(OC)c(NC2=C(Cl)C(=O)C(C)=C(C)C2=O)c1`, the growth is -31.6% (active).

As to `C#Cc1cccc(NC(=O)C2CCCCN2C(=O)CCl)c1` (stereo not given), the growth is -60.1% [8.25 µM] (active).

Turning to `ClC1=C(Cl)C(Cl)=C(Cl)C1=C/C=C/c1ccccc1`, the growth is -50.3% (active).

With `CC1O[C@@H](OC2[C@H](OC(=O)/C=C/c3ccc(O)c(O)c3)C(COC3O[C@H](C)C(O)C(O)[C@@H]3O)O[C@@H](OCCc3ccc(O)c(O)c3)[C@H]2O)[C@@H](O)C(O)[C@H]1O` (stereo not given in full), the growth is 106%.

Consider `CCOC(=O)CNC(=O)C1(NC(=O)CNC(=O)OCc2ccccc2)CCCC1`, for which the growth was 131%.

For the compound `O=c1[nH]cnc2c1ncn2C1OC(CO)C(O)C1O` (stereo not given), the growth was 123% and 113% and 111%.

Take `COc1ccc(-c2nc3cc(Cl)c(Cl)cc3n2CC(=O)N=Nc2c(O)[nH]c3ccccc23)cc1`: the growth is 60.6%.

Take `CC[C@]12C=CCN3CC[C@@]4(c5ccc(OC)cc5N(C)[C@H]4[C@@](O)(C(=O)OC)[C@@H]1OC(=O)CCC(=O)O[C@H]1CC[C@H]4[C@@H]5CCC6=CC(=O)CC[C@@H]6[C@H]5CC[C@]14C)[C@@H]32`: the growth was -30.2% [100 µM] (active).

Turning to `COc1cccc(OC)c1Oc1c(-c2nc3ccccc3s2)c(C)nn1-c1ccccc1`, the growth is 71.2%.

Take `O=S(=O)(NCCNc1nccc(-c2c(-c3ccc(F)c(O)c3)nc3sccn23)n1)c1ccc(Cl)cc1`: the growth is 19.5%.

Regarding `O=C(CN1CCN(c2cc(=O)[nH]c3ccc(F)cc23)CC1)Nc1ccc(Cl)cc1`, the growth is 58.2%.

Take `O=C1CCCCC1(c1ccccc1)c1ccccc1`: the growth was 98.4%.

As for `COc1ccc2nc3cc(Cl)ccc3c(NCCCNCCO)c2c1`, the growth is -34.1% (active).

In the case of `COc1ccc(-c2nc3sc4c(c3c(=O)[nH]2)CCCC4)c2ccccc12`, the growth was 25%.

In the case of `Cc1c(N)ccc(-c2ccc(N)c(C)c2S(=O)(=O)O)c1S(=O)(=O)O`, the growth was 115%.

Take `Nc1nc2c(c3cnccc13)C(c1cccc(Br)c1)Cc1cnccc1-2` (stereo not given): the growth was -16.1% (active).

Regarding `CCNC(=O)N1CCc2cc(OC)c(OCCc3ccc(OC)cc3)cc2C1c1ccc([N+](=O)[O-])cc1C` (stereo not given), the growth was -5.05% (active).

As to `Cc1ccc2cccc([N+](=O)[O-])c2n1`, the growth was 107% and 100%.

`C[C@@H]1OCC2(CCN(c3cnc(C(=O)Nc4cc(F)cc5cccnc45)cn3)CC2)[C@@H]1N`: the growth is 1.07% (active).

On to `CCCCN(CCCC)c1ccc(C(=NC(C)CCCN(CC)CC)c2ccc(N(C)C)cc2)cc1` (stereo not given), for which the growth is -85.8% (active).

Regarding `CCn1cc(-c2ccnc(NCCNS(=O)(=O)c3cccc4ccccc34)c2)c(-c2cccc(O)c2)n1`, the growth is 90.3%.

`OCC1OC(n2cnc3c(NCc4ccco4)ncnc32)C(O)C1O` (stereo not given): the growth was -82.8% (active).

For `CCN(c1ccc(Cl)cc1)c1nc(-c2ccc([N+](=O)[O-])cc2)cs1`, the growth was 83.8%.

As to `COc1cc(Cc2cc(-c3ccccc3)nn(Cc3ccccc3)c2=O)cc(OC)c1OC`, the growth was 28.4%.

`CCOC(=O)C/C(C)=N\NC(=O)c1ccncc1`: the growth is 110%.

For `O=C(c1ccccc1)c1c(/C=C/c2ccccc2)nc2ccccc2c1/C=C/c1ccc(Br)cc1`, the growth is 94.3%.

As for `COc1ccc(CCNC=O)cc1OC`, the growth was 77.7%.

In the case of `CCCCC[n+]1ccc(SCC(=O)N(C)c2ccc(Oc3ccccc3)cc2)c2ccccc21`, the growth was 38.9%.

On to `CNCCCNCCCN1C(=O)c2ccc3c4c(ccc(c24)C1=O)C(=O)N(CCCNCc1ccccc1OC)C3=O`, for which the growth is -69.5% (active).

On to `C=CCn1c(SCC(=O)Nc2ccc(C(=O)/C=C/c3cc(OC)c(OC)c(OC)c3)cc2)nnc1-c1ccc(OC)cc1`, for which the growth is -26.5% (active).

For the compound `NS(=O)(=O)Oc1ccc2nc(Nc3ccc(F)c(F)c3)ccc2c1`, the growth was 96.9%.

Regarding `O=C(c1ccccc1)C(Br)C(Br)c1ccccc1` (stereo not given), the growth was 72.3%.

Turning to `O=C(O)c1cn(C2CC2)c2cc(N3CCN(C(=O)CSc4nc(NS(=O)(=O)c5ccccc5)cc(=O)[nH]4)CC3)c(F)cc2c1=O`, the growth is 98.7%.

Consider `O=C(/C=C(/C=C/c1ccc2[nH]ccc2c1)OB(F)F)/C=C/c1ccc2[nH]ccc2c1`, for which the growth is -57% (active).

For the compound `Cc1ccc2nc(-c3ccc(OCC(=O)N=Nc4c(O)[nH]c5ccccc45)cc3)[nH]c2c1`, the growth is 60.6%.

Regarding `COc1cccc(C(=O)NNc2nc(N3CCOCC3)nc(N3CCN(C(c4ccccc4)c4ccccc4)CC3)n2)c1`, the growth is 61.7%.

With `O=c1cc(-c2ccc(OCc3ccccc3)cc2)oc2c(I)c(OCc3ccccc3)cc(OCc3ccccc3)c12`, the growth was 102%.

In the case of `Cc1nc2ccccc2c(/C=C/c2ccccc2)c1C(=O)/C=C/c1ccc(C(F)(F)F)cc1`, the growth was -67.8% (active).

With `Nc1ccc(Cl)c(S(=O)(=O)O)c1`, the growth is 99.3%.
